Ten molecules from PubChem BioAssay can be followed below.

Test [1] is described as follows: small molecules captured by biotinylated probe aFSTL3 – biochemical, small-molecule microarray, fluorescence 635/667, stem cell growth factor project, primary screen (AID 1064).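 Note: measures binding of the biotinylated anti-FSTL3 antibody to printed compounds.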 Conditions: higher = more signal.
Test [2] in a line: binders from COS7 lysate, DM2A8 probe, primary screen, torsin A project, cell lysate, small-molecule microarray, fluorescence 635/667 (AID 1065). Conditions: higher = more signal, COS7 lysate expressing mutant human TOR1A.
A short description of test [3]: small molecules captured by biotinylated probe aFGF2 – biochemical, small-molecule microarray, fluorescence 635/667, stem cell growth factor project, primary screen (AID 1067).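 Note: measures binding of biotinylated aFGF2 protein to printed compounds on slides; z-score merges feature fluorescence and signal-to-noise across triplicate slides.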 Conditions: higher = more signal.
A short description of test [4]: small molecules captured by biotinylated probe aFGF10 – biochemical, small-molecule microarray, fluorescence 635/667, stem cell growth factor project, primary screen (AID 1071).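 Note: score merges 667 nm spot intensity and signal to noise from triplicate slides.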 Conditions: higher = more signal.
For test [5], the target named is Neurogenic locus notch homolog protein 2 (Homo sapiens) (UniProt Q04721). Description: small molecules binding Notch2 protein – biochemical, small-molecule microarray, 635 nm fluorescence, stem cell growth factors, primary screen (AID 1073). Conditions: higher = more signal.
Chain of Neurogenic locus notch homolog protein 2 (Homo sapiens) (Q04721 whole entry, looked up, canonical isoform): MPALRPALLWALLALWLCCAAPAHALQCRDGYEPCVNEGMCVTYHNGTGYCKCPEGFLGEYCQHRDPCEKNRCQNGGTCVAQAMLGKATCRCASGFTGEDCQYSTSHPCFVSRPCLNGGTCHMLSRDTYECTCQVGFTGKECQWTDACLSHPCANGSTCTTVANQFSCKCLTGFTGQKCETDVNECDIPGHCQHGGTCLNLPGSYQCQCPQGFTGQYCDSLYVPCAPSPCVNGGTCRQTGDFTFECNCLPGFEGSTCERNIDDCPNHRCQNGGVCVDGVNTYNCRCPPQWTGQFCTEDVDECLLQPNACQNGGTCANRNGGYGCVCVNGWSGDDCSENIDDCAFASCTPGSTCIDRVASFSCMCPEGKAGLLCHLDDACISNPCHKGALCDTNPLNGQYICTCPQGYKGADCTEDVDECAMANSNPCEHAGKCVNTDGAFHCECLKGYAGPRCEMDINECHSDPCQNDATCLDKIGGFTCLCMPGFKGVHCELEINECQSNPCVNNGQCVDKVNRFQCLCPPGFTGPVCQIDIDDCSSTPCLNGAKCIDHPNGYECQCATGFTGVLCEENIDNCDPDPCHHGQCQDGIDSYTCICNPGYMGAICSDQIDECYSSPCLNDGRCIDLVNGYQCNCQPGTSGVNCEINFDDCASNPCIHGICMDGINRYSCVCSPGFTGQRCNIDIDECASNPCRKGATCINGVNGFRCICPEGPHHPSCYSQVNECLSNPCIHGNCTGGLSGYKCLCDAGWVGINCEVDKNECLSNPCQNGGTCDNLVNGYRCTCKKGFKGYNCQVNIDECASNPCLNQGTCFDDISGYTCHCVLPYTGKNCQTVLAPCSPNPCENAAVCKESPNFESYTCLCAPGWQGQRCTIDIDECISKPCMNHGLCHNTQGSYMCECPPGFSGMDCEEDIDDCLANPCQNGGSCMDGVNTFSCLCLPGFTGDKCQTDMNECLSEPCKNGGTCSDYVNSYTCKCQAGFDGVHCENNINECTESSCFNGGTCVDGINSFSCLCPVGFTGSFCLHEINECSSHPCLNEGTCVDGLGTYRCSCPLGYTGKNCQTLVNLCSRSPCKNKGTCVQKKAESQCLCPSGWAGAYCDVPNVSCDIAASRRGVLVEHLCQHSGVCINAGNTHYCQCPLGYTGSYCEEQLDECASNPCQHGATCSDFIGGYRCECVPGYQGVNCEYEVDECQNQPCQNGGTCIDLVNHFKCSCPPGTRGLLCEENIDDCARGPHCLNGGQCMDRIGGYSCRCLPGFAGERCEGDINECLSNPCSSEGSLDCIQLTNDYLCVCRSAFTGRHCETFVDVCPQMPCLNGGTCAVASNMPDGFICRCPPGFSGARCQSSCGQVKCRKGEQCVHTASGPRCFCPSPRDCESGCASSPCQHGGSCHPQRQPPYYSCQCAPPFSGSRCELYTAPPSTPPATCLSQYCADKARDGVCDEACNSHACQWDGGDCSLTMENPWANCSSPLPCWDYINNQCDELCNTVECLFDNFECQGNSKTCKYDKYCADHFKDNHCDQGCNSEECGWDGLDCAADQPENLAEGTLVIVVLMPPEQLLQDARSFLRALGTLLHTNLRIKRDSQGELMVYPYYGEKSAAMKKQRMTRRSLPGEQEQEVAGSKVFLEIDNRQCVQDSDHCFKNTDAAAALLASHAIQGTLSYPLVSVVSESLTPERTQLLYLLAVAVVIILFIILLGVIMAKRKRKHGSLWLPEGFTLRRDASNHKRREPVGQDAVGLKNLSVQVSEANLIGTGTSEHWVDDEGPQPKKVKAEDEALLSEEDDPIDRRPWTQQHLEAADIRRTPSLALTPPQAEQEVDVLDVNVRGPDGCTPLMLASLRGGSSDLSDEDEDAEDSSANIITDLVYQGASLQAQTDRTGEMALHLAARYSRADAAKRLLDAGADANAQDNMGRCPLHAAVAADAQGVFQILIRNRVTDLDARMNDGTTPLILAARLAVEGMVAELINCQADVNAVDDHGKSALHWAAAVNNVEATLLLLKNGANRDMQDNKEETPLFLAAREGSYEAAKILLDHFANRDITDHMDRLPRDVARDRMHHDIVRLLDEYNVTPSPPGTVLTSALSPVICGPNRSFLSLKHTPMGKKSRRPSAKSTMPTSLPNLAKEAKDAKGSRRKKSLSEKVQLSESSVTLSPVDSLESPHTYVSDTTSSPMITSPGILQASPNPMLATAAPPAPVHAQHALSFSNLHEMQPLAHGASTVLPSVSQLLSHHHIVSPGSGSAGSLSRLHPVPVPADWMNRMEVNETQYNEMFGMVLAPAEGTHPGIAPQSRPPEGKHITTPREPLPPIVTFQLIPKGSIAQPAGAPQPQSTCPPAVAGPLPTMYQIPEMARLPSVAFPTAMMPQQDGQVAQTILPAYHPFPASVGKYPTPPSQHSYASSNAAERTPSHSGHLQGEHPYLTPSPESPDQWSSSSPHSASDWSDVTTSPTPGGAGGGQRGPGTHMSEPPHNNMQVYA
The target of test [6] is Pro-neuregulin-1, membrane-bound isoform (Homo sapiens) (UniProt Q02297). Description: small molecules binding neuregulin-1 protein – biochemical, small-molecule microarray, fluorescence 635/667, psychiatric disease protein project, primary screen (AID 1075).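 Note: score combines 667 nm spot fluorescence with signal to noise.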 Conditions: NRG1 binding, 635 nm fluorescence, higher = more signal.
Test [7] relates to Neuregulin-1 EGF-like domain. Description: small molecules binding NRG1 EGF domain – biochemical, small-molecule microarray, 635 nm fluorescence, primary screen (AID 1081).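 Note: binding of the protein to compounds printed on small-molecule microarray slides.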 Conditions: higher = more signal.
The nature of test [8]: FRG1 expression reporter modulators in myotubes – cell-based, C2C12 myotubes, firefly/Renilla luciferase, luminescence, FRG1 inhibition for FSHD, primary screen (AID 1084). Conditions: FRG1 promoter luciferase, higher = more signal, called active from +8 up or from −8 down.
Test [9] in a line: small molecules captured by biotinylated probe aFST – biochemical, small-molecule microarray, fluorescence 635/667, stem cell growth factor project, primary screen (AID 1086).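 Note: score merges 667 nm fluorescence with signal-to-noise of each printed compound spot.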 Conditions: higher = more signal.
Test [10] in a line: binders of probe aHhip on microarray, primary screen, stem cell growth factor project, biochemical, small-molecule microarray, fluorescence 635/667 (AID 1087).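 Note: score merges spot fluorescence at 667nm with spot signal to noise ratio.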 Conditions: higher = more signal.
Test [11] relates to PRMT1 (protein arginine N-methyltransferase 1). Description: small molecules binding arginine methyltransferase PRMT1 – biochemical, small-molecule microarray, 635 nm fluorescence, primary screen (AID 1088).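 Note: binding of Prmt1 protein to compounds spotted on small-molecule microarray slides.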 Conditions: higher = more signal.
Test [12] is described as follows: growth effects on S. cerevisiae YJM789 – YJM789 clinical isolate, OD600, 24 h, basal, primary screen (AID 1089).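 Note: growth of clinical yeast isolate S. cerevisiae YJM 789 seeded 1000 cells per well; test concentration not given here.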 Conditions: higher = more signal, called active from +8 up or from −8 down.
A short description of test [13]: S. pombe growth modifiers, basal conditions – strain 972, OD600, 24 h, no modulator, primary screen (AID 1090).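 Note: basal condition with compound alone and no growth modifier present; test concentration not given here.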 Conditions: S. pombe 972 growth, higher = more signal, called active from +8 up or from −8 down.
Test [14] in a line: budding yeast growth modifiers under rapamycin – strain BY4716, OD600, 96 h, primary screen (AID 1091). Note: test concentration not given here. Conditions: S. cerevisiae BY4716 + rapamycin, higher = more signal, called active from +8 up or from −8 down.
In test [15] the target is Torsin-1A-interacting protein 2 (Homo sapiens) (UniProt Q8NFQ8). Description: small molecules binding lysate-expressed LULL1 – cell lysate, human LULL1 lysate, 635/667 nm fluorescence, primary screen (AID 1092).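 Note: probe is lysate of COS7 cells overexpressing human LULL1; score merges per-feature 667 nm fluorescence with signal-to-noise.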 Conditions: small-molecule microarray, hLULL1 lysate binding, 635 nm fluorescence; higher = more signal.
Test [16] can be described thus: optical density change of DRC41 E. coli – strain DRC41, OD650, 24 h, E. coli filamentation project, primary screen (AID 1093).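 Note: MC1000 strain lacking acrAB efflux and sulA so SOS filamentation is blocked; test concentration not given here.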 Conditions: E. coli DRC41 growth, higher = more signal, called active from +8 up or from −8 down.
Test [17] can be described thus: probe aLefty2 binding to arrayed compounds – biochemical, biotinylated probe, 635/667 nm fluorescence, primary screen (AID 1094).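 Note: score merges spot fluorescence near 667 nm with spot signal-to-noise ratio.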 Conditions: small-molecule microarray, higher = more signal.
Test [18] deals with Noggin (protein binding on small-molecule microarray). The test is described as follows: small molecules binding Noggin protein – biochemical, 635/667 nm fluorescence, primary screen (AID 1095).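 Note: score merges 667 nm feature fluorescence with signal to noise over triplicate slides.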 Conditions: 635 nm fluorescence, higher = more signal.
Test [19] concerns the target Neurogenic locus notch homolog protein 3 (Homo sapiens) (UniProt Q9UM47). The test is described as follows: small molecules binding NOTCH3 protein – biochemical, 635/667 nm fluorescence, primary screen (AID 1096). Conditions: small-molecule microarray, 635 nm fluorescence, higher = more signal.
Test [20] in a line: probe aEGFR binding to arrayed compounds – biochemical, biotinylated probe, 635/667 nm fluorescence, primary screen (AID 1097).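 Note: probe is a biotinylated anti-EGFR antibody binding compounds printed on slides; score combines fluorescence near 667 nm and signal to noise of each spot.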 Conditions: small-molecule microarray, higher = more signal.

Calls of active or inactive are those of the source.

Chain of Neurogenic locus notch homolog protein 3 (Homo sapiens) (Q9UM47 whole entry, looked up): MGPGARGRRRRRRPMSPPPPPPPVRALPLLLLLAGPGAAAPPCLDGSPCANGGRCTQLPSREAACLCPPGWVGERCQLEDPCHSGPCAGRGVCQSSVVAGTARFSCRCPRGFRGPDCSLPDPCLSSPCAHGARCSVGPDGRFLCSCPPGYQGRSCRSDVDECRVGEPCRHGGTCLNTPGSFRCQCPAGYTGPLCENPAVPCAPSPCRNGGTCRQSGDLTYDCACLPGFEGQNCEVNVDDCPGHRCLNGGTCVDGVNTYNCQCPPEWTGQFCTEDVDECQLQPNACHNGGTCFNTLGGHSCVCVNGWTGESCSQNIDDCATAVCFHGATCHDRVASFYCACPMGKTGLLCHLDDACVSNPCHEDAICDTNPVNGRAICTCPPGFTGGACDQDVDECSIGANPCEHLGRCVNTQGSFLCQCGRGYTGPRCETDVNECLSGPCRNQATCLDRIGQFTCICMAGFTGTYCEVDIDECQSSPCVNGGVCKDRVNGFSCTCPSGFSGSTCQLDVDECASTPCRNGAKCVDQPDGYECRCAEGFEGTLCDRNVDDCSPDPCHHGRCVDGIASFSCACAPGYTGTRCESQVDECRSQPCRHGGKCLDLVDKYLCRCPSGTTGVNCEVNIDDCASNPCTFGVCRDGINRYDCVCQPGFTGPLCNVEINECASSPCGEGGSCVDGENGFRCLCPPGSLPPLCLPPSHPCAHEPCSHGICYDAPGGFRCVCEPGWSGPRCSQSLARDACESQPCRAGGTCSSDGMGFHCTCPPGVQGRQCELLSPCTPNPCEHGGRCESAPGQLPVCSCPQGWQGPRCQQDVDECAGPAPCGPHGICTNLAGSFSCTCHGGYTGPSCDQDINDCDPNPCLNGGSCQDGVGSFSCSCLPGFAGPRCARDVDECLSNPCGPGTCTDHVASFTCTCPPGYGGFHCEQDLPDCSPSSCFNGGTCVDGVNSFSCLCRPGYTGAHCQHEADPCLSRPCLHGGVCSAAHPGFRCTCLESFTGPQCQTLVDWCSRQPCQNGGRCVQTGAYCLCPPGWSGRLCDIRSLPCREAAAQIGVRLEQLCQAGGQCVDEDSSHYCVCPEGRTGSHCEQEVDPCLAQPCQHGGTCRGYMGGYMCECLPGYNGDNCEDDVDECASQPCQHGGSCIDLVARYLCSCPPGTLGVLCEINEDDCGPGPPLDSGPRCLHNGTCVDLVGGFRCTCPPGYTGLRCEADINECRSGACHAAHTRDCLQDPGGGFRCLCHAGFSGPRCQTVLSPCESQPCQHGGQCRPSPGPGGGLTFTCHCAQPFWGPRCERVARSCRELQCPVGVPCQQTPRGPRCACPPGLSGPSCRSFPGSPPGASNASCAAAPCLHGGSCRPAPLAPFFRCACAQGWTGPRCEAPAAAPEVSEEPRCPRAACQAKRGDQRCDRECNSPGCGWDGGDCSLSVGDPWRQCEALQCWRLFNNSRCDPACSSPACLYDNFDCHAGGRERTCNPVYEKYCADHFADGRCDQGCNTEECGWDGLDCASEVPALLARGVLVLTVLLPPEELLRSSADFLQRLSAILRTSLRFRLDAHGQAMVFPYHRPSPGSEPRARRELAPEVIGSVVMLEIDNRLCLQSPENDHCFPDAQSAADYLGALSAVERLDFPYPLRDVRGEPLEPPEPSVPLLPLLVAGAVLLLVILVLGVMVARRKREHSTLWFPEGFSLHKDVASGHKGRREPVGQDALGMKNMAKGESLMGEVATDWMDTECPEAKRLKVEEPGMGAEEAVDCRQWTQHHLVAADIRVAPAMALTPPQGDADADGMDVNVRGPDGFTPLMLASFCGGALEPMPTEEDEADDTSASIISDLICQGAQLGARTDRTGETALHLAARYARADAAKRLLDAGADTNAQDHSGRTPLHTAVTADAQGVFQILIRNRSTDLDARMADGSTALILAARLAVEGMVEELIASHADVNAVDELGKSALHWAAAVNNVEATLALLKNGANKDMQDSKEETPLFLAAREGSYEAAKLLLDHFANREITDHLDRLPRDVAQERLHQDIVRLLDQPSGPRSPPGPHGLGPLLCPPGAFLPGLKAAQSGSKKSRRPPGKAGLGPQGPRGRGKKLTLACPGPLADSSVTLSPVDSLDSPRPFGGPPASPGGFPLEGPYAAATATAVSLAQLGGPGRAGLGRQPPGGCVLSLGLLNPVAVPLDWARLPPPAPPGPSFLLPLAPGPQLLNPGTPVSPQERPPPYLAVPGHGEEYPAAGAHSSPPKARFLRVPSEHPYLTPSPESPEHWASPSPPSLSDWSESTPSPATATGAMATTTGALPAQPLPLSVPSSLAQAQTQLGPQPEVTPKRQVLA

Take `CN1C(=O)C2C(C1=O)C1C=C(CCCO)C2C(c2cccs2)N1C` (stereo not given): the composite z-score is -0.855 in test [1]; 1.65 in [2]; -0.2 in test [3]; 0.524 in [4]; -0.508 in test [5]; 0.822 in test [6]. Besides, the composite z-score in test [7] is 1.19; in test [9], -0.225; in test [10], -0.579; in test [11], -0.214; in test [15] it was 2.69; in test [17], -0.384. For the same molecule, the figures for the composite z-score in test [18], in [19] and in test [20] were -0.4, -0.553 and -0.385, respectively. The z-score in [8] is 0.22 (inactive); in test [12] it was -0.68 (inactive); in [13] it was -0.149 (inactive); in test [14] it was -0.113 (inactive); in [16] it was 0.729 (inactive).
For the molecule `COCCOC(=O)N1C(=O)[C@@]2(c3cc(C#CCC(C(=O)OC)C(=O)OC)ccc31)[C@H](C(=O)N1CCN(c3ncccn3)CC1)[C@H]1C(=O)O[C@H](c3ccccc3)[C@H](c3ccccc3)N1[C@@H]2c1ccc(OCCO)cc1`, the composite z-score in [1] was -0.462; in [2], 0.185; in test [3] it was -0.0293; in test [4] it was 0.0875; in test [5] it was 0.213; in test [6], 0.386. In addition, the composite z-score in [7] is 1.06; in [9] it was 0.0723; in test [10], -0.0088; in [11], 1.55; in test [15], 2.26; in test [17] it was -0.184. Besides, the composite z-score in test [18] is 0.668; in test [19], 0.946; in test [20], -0.141. The z-score in test [8] was -0.644 (inactive); in [12], -0.485 (inactive); in test [13], 0.196 (inactive); in test [14] it was 5.21 (inactive); in [16] it was 1.36 (inactive).
As to `CC(C)c1ccc(NN2C(C(O)c3c(F)cccc3Cl)C=CC3C(=O)N(c4ccccc4)C(=O)C32)cc1` (stereo not given), the composite z-score in test [1] was 1.07; in test [2], 0.177; in [3] it was 0.0923; in test [4], 0.653; in [5] it was 1.52; in [6] it was 1.31. In addition, the composite z-score was 0.973 in test [7]; 1.68 in test [9]; -0.139 in test [10]; 1.48 in test [11]; 3 in test [15]; 0.545 in test [17]. Moreover, the results for the composite z-score in [18], in test [19] and in test [20] were -0.041, 1.07 and 0.431, respectively. For the same molecule, the z-score is 2.73 (inactive) in test [8]; 0.808 (inactive) in test [12]; 1.83 (inactive) in [13]; 1.63 (inactive) in [14]; -2.2 (inactive) in test [16].
On to `O=c1cccc(C=Cc2ccccc2)o1`, for which the composite z-score is 0.236 in test [1]; -0.609 in [2]; -0.144 in test [3]; -0.0239 in [4]; -1.03 in test [5]; -0.458 in test [6]. In addition, the composite z-score in test [7] was -0.0882; in test [9], -0.369; in test [10], -0.0994; in [11], -0.127; in test [15], -0.756; in test [17] it was -0.214. Moreover, the results for the composite z-score in test [18], in [19] and in test [20] were 0.104, -1.13 and -0.142, respectively. Moreover, the z-score in [8] is 0.242 (inactive); in test [12], -0.411 (inactive); in test [13], -1.06 (inactive); in test [14], 1.14 (inactive); in test [16], 0.573 (inactive).
With `CC(=O)Nc1cc(Br)ccc1C(=O)O`, the composite z-score in test [1] was -0.135; in [2] it was -0.387; in [3], 0.0308; in [4] it was 0.239; in test [5], 0.425; in [6] it was 0.541. Besides, the composite z-score in test [7] is 0.748; in test [9], 0.353; in test [10], -0.221; in test [11] it was 0.183; in [15], 1.33; in test [17] it was -0.0006. Also, the composite z-score is 0.201 in [18], 0.482 in test [19] and -0.156 in test [20]. Moreover, the z-score is 0.466 (inactive) in test [8]; -0.0103 (inactive) in test [12]; 0.331 (inactive) in test [13]; 0.178 (inactive) in test [14]; -0.18 (inactive) in [16].
In the case of `COc1ccc(C(=O)Nc2cccc(CN3C(=O)[C@]4(O[C@H](CC(=O)N5CCC[C@H]5CO)[C@@H]([Si](C)(C)c5ccc(OC)cc5)[C@@H]4C)c4ccccc43)c2)cc1`, the composite z-score in test [1] was -0.0422; in test [2], 0.717; in test [3], 0.0257; in test [4], 0.394; in [5], 0.135; in [6], 0.847. In addition, the composite z-score was 1.12 in test [7]; 0.156 in test [9]; -0.253 in [10]; 1.38 in test [11]; 2.34 in test [15]; -0.181 in [17]. Moreover, the composite z-score in test [18] is 0.467; in test [19], 0.869; in [20] it was -0.157. Moreover, the z-score is -1.22 (inactive) in test [8]; -0.979 (inactive) in test [12]; -0.22 (inactive) in test [13]; -0.378 (inactive) in [14]; 0.44 (inactive) in test [16].
Turning to `[N-]=[N+]=NCc1ccccc1[C@@H]1OC(c2ccc(OCCCO)cc2)=N[C@]1(Cc1ccccc1N=[N+]=[N-])C(=O)NCc1ccccc1`, the composite z-score in test [1] was -0.253; in test [2], 0.485; in test [3] it was -0.0287; in [4], 0.272; in test [5], 1.15; in test [6], 0.612. The composite z-score is 1.05 in test [7]; 0.221 in test [9]; -0.113 in [10]; 1.55 in test [11]; 2.45 in [15]; 0.139 in test [17]. Moreover, the composite z-score was found to be 0.646 in test [18], 1.13 in [19] and 0.123 in test [20]. For the same molecule, the z-score in test [8] is -1.66 (inactive); in test [12], 1.1 (inactive); in [13] it was 1.44 (inactive); in test [14], 8.41 (active); in test [16], -0.911 (inactive).
Consider `Cc1ccc(S[C@]2(C(=O)NCC(C)C)CC(=O)N(Cc3ccccc3Cl)[C@@H]2c2ccc(CO)cc2)cc1`, for which the composite z-score was 1.27 in [1]; -0.48 in test [2]; -0.151 in [3]; -0.584 in test [4]; -1.36 in [5]; -0.612 in test [6]. In addition, the composite z-score in test [7] was -0.232; in test [9], -0.982; in test [10], -0.284; in [11], -0.446; in [15], 0.294; in test [17], -0.0216. Moreover, the composite z-score in [18] was -1.98; in test [19], -1.5; in test [20], -0.228. Also, the z-score was -2.55 (inactive) in test [8]; -0.259 (inactive) in test [12]; -0.751 (inactive) in test [13]; -0.0993 (inactive) in [14]; -0.0077 (inactive) in test [16].
In the case of `COc1ccc(C(O)C2C=CC3C(=O)N(C)C(=O)C3N2Nc2ccccc2)cc1OCc1ccccc1` (stereo not given), the composite z-score was determined as 0.008 in test [1]; 0.174 in [2]; 0.0258 in [3]; 0.386 in test [4]; 1.28 in [5]; 1.94 in test [6]. Moreover, the composite z-score in test [7] came out at 1.31; in [9], 0.346; in [10] it was 0.208; in test [11], 1.49; in test [15], 3.41; in [17] it was 0.287. Besides, the values for the composite z-score in test [18], in test [19] and in [20] were 0.102, 0.742 and 0.0099, respectively. Besides, the z-score in [8] was -1.1 (inactive); in test [12], -4.02 (inactive); in [13] it was 1.11 (inactive); in [14], 0.317 (inactive); in [16], -1.2 (inactive).
Turning to `COCCCNC(=O)[C@@]1(c2ccc([N+](=O)[O-])cc2)CC(=O)N(CC23CC4CC(CC(C4)C2)C3)[C@@H]1c1ccc(CO)cc1`, the composite z-score in [1] was -0.46; in test [2] it was 0.666; in test [3], -0.0453; in [4], 0.264; in [5], 1.36; in [6], 0.43. The composite z-score in test [7] is 1.17; in test [9], 0.573; in [10] it was -0.0296; in [11], 1.54; in test [15], 2.28; in test [17], 0.0054. Also, the composite z-score in test [18] was 1.54; in test [19], 1.08; in test [20], 0.0117. Further, the z-score in test [8] is -2.08 (inactive); in test [12] it was 0.38 (inactive); in [13], -0.634 (inactive); in test [14] it was -0.101 (inactive); in test [16], 1.45 (inactive).
